Assay results from ChEMBL document CHEMBL3988442, “University of Dundee, Small-Polar-MMV Screening Library” (2021).
For some assays here: Measured potencies and affinities stand elsewhere.

Assays:
Design in all cases: scale not given: direction of the effect not stated beside the values
[1] = biological target: Protein translocase subunit SecA (Escherichia coli (strain K12)) (UniProt P10408); test: Assay to Identify E. coli SecA ATPase Inhibitors; type: functional; settings: 30 µM
[2] = biological target: T1, Ubiquitin-activating enzyme e1, putative (Leishmania donovani (strain BPK282A1)) (UniProt E9BSI1); test: Leishmania donovani Ubiquitin Activating Enzyme (LdE1); type: functional; settings: 30 µM
T1 sequence (whole entry): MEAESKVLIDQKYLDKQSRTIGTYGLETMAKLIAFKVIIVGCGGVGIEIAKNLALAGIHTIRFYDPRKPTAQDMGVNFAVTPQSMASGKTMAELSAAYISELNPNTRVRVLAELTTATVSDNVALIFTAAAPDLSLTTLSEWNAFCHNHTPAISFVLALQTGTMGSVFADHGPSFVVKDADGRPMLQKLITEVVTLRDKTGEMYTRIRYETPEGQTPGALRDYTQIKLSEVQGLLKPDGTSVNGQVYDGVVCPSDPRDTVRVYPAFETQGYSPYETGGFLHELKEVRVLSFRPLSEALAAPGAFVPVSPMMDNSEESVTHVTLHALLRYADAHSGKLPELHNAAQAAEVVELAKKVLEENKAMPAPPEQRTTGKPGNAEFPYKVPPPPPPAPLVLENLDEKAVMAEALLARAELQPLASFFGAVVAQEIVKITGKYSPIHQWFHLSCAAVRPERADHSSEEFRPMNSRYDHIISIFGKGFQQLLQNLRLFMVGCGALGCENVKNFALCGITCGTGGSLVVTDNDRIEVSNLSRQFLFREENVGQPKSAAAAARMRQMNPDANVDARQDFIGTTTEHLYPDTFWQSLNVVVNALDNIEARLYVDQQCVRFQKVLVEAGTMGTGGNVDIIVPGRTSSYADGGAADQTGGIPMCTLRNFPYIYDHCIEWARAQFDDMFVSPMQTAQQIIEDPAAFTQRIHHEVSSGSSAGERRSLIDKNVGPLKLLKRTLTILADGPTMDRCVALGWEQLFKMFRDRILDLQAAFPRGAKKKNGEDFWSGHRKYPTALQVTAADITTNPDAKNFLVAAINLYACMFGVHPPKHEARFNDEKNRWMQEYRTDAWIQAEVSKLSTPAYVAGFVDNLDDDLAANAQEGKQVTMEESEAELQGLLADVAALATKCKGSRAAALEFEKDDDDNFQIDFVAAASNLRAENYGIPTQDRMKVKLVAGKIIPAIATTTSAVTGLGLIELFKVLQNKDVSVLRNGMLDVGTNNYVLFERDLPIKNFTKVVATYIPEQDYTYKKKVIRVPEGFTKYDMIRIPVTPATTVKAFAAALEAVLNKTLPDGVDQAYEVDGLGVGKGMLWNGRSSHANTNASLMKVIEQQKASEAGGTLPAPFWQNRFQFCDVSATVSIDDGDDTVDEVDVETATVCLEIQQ

[3] = biological target: AMP-activated protein kinase, AMPK (Homo sapiens) (UniProt P54646+O43741+P54619+Q9UGJ0+Q9Y478+Q13131+Q9UGI9); test: AMP-dependent Kinase enzyme assay. An in vitro enzyme assay that detects ADP turnover that is directly proportional to AMPK activity. This uses naive AMPK that is activated during the assay with MK-8722; type: functional; settings: 30 µM
[4] = biological target: Sialic acid-binding Ig-like lectin 9 (Homo sapiens) (UniProt Q9Y336); test: Hs-Siglec9 ALPHAscreen SOP 20170721; settings: 10 µM
Trypanosoma cruzi = test: Trypanosoma cruzi phosphomannomutase and mannose-1-phosphate guanylyltransferase assay; type: functional; settings: 10 µM
[5] = biological target: T2, Arginase-2, mitochondrial (Homo sapiens) (UniProt P78540); test: in vitro enzyme assay to detect the production of urea directly proportional to the activity of Arginase II; type: functional; settings: 33.3 µM; also: in the data most compounds retested in dose-response had high values
T2 sequence (whole entry): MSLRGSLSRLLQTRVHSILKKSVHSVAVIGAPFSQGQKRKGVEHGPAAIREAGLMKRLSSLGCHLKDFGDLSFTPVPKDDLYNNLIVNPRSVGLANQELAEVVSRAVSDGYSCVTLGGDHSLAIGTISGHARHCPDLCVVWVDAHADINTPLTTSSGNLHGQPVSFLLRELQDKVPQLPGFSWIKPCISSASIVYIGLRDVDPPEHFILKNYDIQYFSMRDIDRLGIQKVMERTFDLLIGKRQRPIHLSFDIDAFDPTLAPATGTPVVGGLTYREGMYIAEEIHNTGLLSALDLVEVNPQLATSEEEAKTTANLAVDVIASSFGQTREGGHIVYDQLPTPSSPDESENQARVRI

[6] = biological target: T3, Proteasome subunit beta (Trypanosoma cruzi) (UniProt O96673); test: Trypanosoma cruzi proteasome chymotrypsin-like activity (TcProtChymo) assay.; also: in the data most compounds retested in dose-response had high values; type: functional; settings: 9.37 µM
T3 sequence (whole entry): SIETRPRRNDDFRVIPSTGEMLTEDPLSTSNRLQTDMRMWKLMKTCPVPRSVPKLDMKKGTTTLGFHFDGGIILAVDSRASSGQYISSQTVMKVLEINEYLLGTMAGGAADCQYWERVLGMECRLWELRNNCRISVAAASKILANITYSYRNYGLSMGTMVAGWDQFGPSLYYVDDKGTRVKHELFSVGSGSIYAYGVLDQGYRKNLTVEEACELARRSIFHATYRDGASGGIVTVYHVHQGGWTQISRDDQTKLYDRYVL

Homo sapiens = organism: Homo sapiens; test: To identify inhibition of the IFN signalling (Jak-Stat) pathway via expression of an eGFP reporter gene under the control of an IFN-stimulated response element (ISRE) containing MxA promoter.; type: functional; settings: 30 µM
[7] = biological target: T4, Tyrosyl-tRNA synthetase, putative (Trypanosoma cruzi (strain CL Brener)) (UniProt Q4DSP6); test: Trypanosoma cruzi tyrosyl tRNA synthetase (TcYRS) _High Tyrosine SOP; type: functional; settings: 30 µM; also: in the data most compounds retested in dose-response had high values
T4 sequence (whole entry): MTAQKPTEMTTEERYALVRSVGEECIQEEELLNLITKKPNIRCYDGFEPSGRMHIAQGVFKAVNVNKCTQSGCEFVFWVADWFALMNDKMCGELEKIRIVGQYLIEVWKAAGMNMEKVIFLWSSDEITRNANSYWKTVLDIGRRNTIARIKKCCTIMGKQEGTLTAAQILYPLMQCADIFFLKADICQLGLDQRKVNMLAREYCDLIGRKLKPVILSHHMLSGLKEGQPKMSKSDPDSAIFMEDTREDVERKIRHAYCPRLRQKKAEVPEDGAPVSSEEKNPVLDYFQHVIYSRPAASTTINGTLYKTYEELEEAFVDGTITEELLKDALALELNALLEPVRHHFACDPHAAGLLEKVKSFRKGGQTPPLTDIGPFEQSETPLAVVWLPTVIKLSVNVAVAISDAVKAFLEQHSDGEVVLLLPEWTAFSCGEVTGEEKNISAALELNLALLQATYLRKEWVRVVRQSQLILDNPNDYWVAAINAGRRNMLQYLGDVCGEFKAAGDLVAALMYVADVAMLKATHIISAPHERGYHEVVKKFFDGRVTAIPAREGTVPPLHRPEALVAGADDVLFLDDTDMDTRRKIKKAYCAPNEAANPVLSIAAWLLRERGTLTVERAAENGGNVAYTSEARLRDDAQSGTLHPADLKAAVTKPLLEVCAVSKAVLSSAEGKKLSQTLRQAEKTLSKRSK

[8] = biological target: T4, Tyrosyl-tRNA synthetase, putative (Trypanosoma cruzi (strain CL Brener)); test: Trypanosoma cruzi tyrosyl tRNA synthetase (TcYRS) SOP; type: functional; settings: 30 µM
[9] = biological target: Chromo domain-containing protein 1 (Saccharomyces cerevisiae (strain ATCC 204508 / S288c) (Baker's yeast)) (UniProt P32657); test: ScCHD-1 Enzyme Inhibition Assay; type: functional; settings: 30 µM; also: in the data most compounds retested in dose-response had high values
Chain of Chromo domain-containing protein 1 (Saccharomyces cerevisiae (strain ATCC 204508 / S288c) (Baker's yeast)) (P32657 whole entry, the tested form may be a part): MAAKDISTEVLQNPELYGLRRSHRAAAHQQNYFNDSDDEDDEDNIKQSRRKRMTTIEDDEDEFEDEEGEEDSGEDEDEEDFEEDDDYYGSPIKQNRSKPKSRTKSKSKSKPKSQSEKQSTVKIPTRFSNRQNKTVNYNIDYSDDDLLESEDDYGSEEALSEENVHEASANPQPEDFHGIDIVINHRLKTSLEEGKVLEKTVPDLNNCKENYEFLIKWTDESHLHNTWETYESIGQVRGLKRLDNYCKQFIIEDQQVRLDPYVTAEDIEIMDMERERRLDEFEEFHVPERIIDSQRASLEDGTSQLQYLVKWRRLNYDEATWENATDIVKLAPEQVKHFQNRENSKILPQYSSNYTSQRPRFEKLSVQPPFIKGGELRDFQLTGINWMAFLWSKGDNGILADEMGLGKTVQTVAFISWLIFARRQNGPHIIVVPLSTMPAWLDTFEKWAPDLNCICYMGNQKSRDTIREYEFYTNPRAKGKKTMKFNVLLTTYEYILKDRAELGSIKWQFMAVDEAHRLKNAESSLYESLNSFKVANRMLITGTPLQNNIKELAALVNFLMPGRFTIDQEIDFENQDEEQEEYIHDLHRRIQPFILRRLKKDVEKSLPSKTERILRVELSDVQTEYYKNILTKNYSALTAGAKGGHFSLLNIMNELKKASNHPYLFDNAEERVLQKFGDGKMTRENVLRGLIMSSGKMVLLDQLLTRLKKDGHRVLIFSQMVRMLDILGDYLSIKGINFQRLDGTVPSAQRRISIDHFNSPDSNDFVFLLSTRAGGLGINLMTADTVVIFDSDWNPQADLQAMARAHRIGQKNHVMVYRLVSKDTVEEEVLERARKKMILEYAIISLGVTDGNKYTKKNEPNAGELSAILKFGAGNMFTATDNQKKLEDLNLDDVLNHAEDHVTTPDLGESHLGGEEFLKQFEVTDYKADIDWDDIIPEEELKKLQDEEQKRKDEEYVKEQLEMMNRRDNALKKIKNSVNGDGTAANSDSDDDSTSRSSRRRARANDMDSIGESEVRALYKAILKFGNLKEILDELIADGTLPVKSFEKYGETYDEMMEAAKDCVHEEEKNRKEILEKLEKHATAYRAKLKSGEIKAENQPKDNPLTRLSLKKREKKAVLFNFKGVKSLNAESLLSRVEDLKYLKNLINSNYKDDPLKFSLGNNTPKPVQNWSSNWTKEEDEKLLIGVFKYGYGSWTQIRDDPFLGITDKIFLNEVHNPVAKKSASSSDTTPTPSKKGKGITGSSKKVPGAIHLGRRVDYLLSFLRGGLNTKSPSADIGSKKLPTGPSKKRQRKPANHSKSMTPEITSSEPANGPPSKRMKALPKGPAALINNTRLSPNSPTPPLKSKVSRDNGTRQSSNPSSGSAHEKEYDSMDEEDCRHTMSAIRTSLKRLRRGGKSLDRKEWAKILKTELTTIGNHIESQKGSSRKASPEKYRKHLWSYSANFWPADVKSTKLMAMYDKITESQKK

Chain of Sialic acid-binding Ig-like lectin 9 (Homo sapiens) (Q9Y336 whole entry): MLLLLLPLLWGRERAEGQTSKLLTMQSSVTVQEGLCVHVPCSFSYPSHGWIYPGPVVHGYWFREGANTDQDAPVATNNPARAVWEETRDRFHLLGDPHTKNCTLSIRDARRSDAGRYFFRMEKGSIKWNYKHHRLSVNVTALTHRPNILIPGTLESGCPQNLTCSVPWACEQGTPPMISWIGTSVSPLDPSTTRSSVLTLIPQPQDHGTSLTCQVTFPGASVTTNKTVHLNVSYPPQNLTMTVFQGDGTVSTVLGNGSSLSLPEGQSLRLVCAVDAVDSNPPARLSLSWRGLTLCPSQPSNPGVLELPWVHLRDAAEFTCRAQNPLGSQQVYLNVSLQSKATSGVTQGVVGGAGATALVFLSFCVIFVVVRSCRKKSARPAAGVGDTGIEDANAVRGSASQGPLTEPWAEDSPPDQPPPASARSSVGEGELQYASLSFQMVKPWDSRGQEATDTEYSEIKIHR
Chain of Protein translocase subunit SecA (Escherichia coli (strain K12)) (P10408 whole entry): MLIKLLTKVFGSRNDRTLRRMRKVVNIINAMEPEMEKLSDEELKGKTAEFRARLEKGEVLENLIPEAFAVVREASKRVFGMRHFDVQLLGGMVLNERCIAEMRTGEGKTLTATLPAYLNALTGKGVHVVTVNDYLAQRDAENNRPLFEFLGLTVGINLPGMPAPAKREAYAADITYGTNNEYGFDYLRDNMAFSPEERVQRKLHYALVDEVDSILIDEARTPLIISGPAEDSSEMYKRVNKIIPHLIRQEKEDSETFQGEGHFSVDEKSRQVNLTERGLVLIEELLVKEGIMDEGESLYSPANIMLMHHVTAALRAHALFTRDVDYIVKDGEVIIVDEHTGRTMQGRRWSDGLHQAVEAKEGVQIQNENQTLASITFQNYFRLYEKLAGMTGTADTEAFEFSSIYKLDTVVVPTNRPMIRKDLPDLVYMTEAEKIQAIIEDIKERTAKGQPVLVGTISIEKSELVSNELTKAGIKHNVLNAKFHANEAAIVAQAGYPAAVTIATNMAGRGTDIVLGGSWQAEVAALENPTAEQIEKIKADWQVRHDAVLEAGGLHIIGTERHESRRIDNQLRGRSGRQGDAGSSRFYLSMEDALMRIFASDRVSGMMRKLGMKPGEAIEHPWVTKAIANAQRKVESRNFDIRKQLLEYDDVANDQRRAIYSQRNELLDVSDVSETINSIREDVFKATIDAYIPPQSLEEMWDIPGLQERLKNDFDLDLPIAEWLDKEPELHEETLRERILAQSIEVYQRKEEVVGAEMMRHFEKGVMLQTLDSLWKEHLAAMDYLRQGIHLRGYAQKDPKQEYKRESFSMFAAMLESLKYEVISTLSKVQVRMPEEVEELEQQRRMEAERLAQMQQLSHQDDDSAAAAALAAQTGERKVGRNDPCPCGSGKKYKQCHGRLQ

Row | Structure (SMILES) | Percent Effect [1] | Percent Effect [2] | Percent Effect [3] | Percent Effect [4] | Percent Effect (Trypanosoma cruzi) | Percent Effect [5] | Percent Effect [6] | Percent Effect (Homo sapiens) | Percent Effect [7] | Percent Effect [8] | Percent Effect [9]
1 | Cc1ccc(-c2noc(CN3CCOC(Cn4cncn4)C3)n2)cc1 (configuration not stated) | -4.95% | -5.41% | 0.576% | 2.63% | 2.14% | -2.03% | -1.79% | 8.27% | 2.97% | -1.22% | 5.54%
2 | Cc1nc(C)n(CC2CCCN2Cc2cscn2)n1 (configuration not stated) | -4.14% | 2.6% | 3.5% | 10.9% | 2.64% | -0.21% | -0.404% | -14.6% | 5.71% | 11.8% | -13.6%
3 | Cc1cnn(CCNCc2nc(Cc3ccccc3)no2)c1 | -0.787% | 0% | -3.33% | -0.739% | -1.32% | 5.75% | 5.51% | 13.2% | 5.39% | 7.32% | 2.72%
4 | O=C1CCc2cc(-c3csc(CCN4CCCC4=O)n3)ccc2N1 | -2.58% | 20.8% | 4.11% | 2.39% | 0.936% | -4.98% | 5.41% | 22.8% | 15.5% | 19.5% | -7.82%
5 | CS(=O)(=O)c1ccc(C(O)CN2CCC(c3ccn[nH]3)CC2)cc1 (configuration not stated) | -2.89% | 15.2% | -2.45% | -1.3% | -2.17% | 4.94% | 5.32% | -11.8% | 5.42% | 16.5% | -6.15%
6 | CCOCC(=O)N1CCC(Oc2ccc(Cl)cn2)CC1 | -0.654% | 7.79% | 2.32% | 8.91% | -0.888% | 4.52% | 25.9% | 21.4% | 8.47% | 8.97% | -8.06%
7 | COCCN1CCN(Cc2noc(C3CC3)n2)CC1C (configuration not stated) | 0.0669% | 22.8% | -4.5% | -13.4% | -3.87% | 1.14% | 10.7% | -0.744% | 1.48% | 11.4% | -3.63%
8 | Cc1nn(C)c2c(NCCCn3cccn3)ncnc12 | -1.47% | 9.33% | 2.34% | -1.8% | 3.34% | -3.35% | 21.6% | -12.4% | 2.12% | 15.4% | -7.78%
9 | CN(C)C(=O)Cc1nc(CN2CCCCC2Cn2cccn2)cs1 (configuration not stated) | -2.18% | -2.63% | 87.3% | -6.24% | 1.07% | -2.37% | 12.8% | 9.75% | 1.06% | -5.2% | -0.00308%
10 | CC(C)NC(=O)C1CN(C(N)=O)Cc2ccnn2C1 (configuration not stated) | -0.679% | 10.7% | 5.48% | 1.25% | 0.579% | -58.2% | 9.91% | 0.0597% | 3.12% | 15% | -5.6%
11 | CCc1nnc(CN2CCN(C(=O)c3ccccn3)CC2)o1 | 0.554% | 10.4% | 1.99% | -1.91% | -0.881% | 6.53% | 4.45% | 24.1% | 5.71% | 9.41% | -20.1%
12 | COc1ccc2c(O)c(NC(=O)NCC3CC3)cnc2c1 | 1.05% | 14.9% | 9.57% | -7.59% | -1.38% | -4.87% | 14.7% | 7.86% | 2.15% | 9.09% | -11.6%
13 | CCc1nc(CCNC(=O)NC2CC2)sc1C | -5.62% | 0% | -1.43% | -3.96% | 0% | 1.67% | 9.89% | 5.25% | 6.93% | -1.22% | -6.36%
14 | Cc1csc(N2CCN(C(=O)CCc3nccs3)CC2)n1 | -6.78% | 8.11% | -8.38% | 7.91% | 3.11% | -17.2% | 5.59% | 11.7% | 12.3% | 28.4% | -11.1%
15 | COc1cccc2c1OCC(C(=O)N(C)CCCc1cnn(C)c1)C2 (configuration not stated) | -3.02% | 0% | -14.1% | -2.21% | -6.27% | 3.64% | 4.79% | 12.6% | 0% | 7.5% | -4.59%
16 | NC(=O)C1CN(C(=O)Nc2ccccc2-c2cccs2)CCO1 (configuration not stated) | -6.75% | 18.9% | -3.93% | 20.2% | 5.66% | -2.4% | -3.23% | 6.89% | 2.97% | 18.3% | -6.91%
17 | Cc1nccc(N2CCC(=O)N(Cc3ccc(F)cc3)C(C(C)C)C2)n1 (configuration not stated) | -2.94% | 1.39% | 1.69% | -1.4% | -1.07% | -0.883% | 4.56% | -6.54% | 0% | 2.56% | 1.68%
18 | O=C(c1ccc2c(c1)OCO2)N1CCCSCC1CN1CCCC1 (configuration not stated) | -4.51% | 7.79% | 6.33% | 7.89% | -1.08% | 5.81% | 8.53% | -0.0393% | 8.47% | 11.5% | -7.09%
19 | CC(c1ccc(Cl)cc1)N1CCN(CCS(C)(=O)=O)CC1 (configuration not stated) | -3.62% | 5.41% | 0.609% | 6.25% | -0.579% | 3.81% | 14% | 10.3% | 3.7% | 14.6% | -5.14%
20 | Cn1cnnc1S(=O)(=O)C1CCN(S(=O)(=O)C2CC2)CC1 | -2.77% | -2.74% | 14.5% | 1.56% | -3.72% | -2.27% | 9.41% | -3.78% | -3.23% | 2.5% | -1.03%
21 | Cc1nc(-c2ccsc2)ccc1C(=O)O | -3.65% | 4.17% | 0.691% | -1% | 0.68% | 2.65% | 21.9% | -3.42% | 5.26% | 10.3% | -3.62%
22 | O=C(NCCNc1ncccn1)C1CCN(C(=O)C2CC2)CC1 | -2.16% | 13.5% | 5.28% | -1.97% | -4.55% | 5.36% | 0.718% | 13.2% | 6.93% | 13.4% | 3.86%
